IP6K1 inhibitor – blocks human inositol hexakisphosphate kinase 1. Q92551. IP6K1 kinase, ADP-Glo luminescence, 2 h; hits give low values. activity change, % (series mostly up to about 58 µM). 140,000 tested, 0.81% active; in the data active = activity change below about -25%; also: % is scaled to controls: 0 for no effect and ±100 for the full control effect
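ADP-Glo luminescence measures ADP made by human IP6K1 during a 2 h RT reaction with ATP/IP6 (mix at 1.3 mM/130 uM); top library doses 57.5 and 19.1 uM final.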
KDM5B inh – blocks human KDM5B histone demethylase activity | Q9UGL1 | KDM5B demethylase, FDH-coupled NADH fluorescence (FDH is formaldehyde dehydrogenase) | 220,000 tested, 2.6% active | Potency, µM (doses to about 57.7 µM), usual class: inhibitors; active = well fitted inhibition curve with a large enough effect; inconclusive = small, poorly fitted or top-dose-only effect; inactive = no such curve, though single readings can be large or run the other way; also: potency is read from the fitted curve at half-maximal effect; 0% is about no effect; nearly all actives have a fitted effect of over 70% in size
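qHTS format, multiple compound concentrations. Buffer 50 mM HEPES pH 7.5/0.01% Tween-20; 200 nM KDM5BΔAP final; 10 min compound preincubation; substrate-mix levels 12.5 µM peptide, 25 µM α-KG, 0.25 mM NAD⁺; 30 min RT; ΔRFU.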
Active calls of the source: *; i = inactive; u = inconclusive; x = no result shown. Compounds with a hit are over-represented: about 2.7% of the library has one in this group of screens.

SMILES | IP6K1 inhibitor | KDM5B inh
COc1ccc(CNC(=O)c2cn3ccnc(-c4ccccc4)c3n2)cc1OC | 24 | i
COc1ccc(CNC(=O)C2CC(=O)N(c3n[nH]c4cccc(F)c34)C2)cc1OC (stereo not given) | -1 | u
COc1ccc(-c2cc3nc4c(c(=O)n3[nH]2)CN(C(=O)c2ccncc2)CC4)cc1 | 0 | i
CCOc1ccc(-c2csc(-c3c(C)c(C)nn(C)c3=O)n2)cc1 | x | i
COC(=O)CNC(=O)c1nc(C(C)(C)C)c2ccccn12 | -8 | 126µM*
CCOc1cccc(CNc2ncncc2-c2nc(-c3ccccc3)no2)c1 | -6 | u
CNC(=O)c1cc(-c2cccc(NC(C)=O)c2)cc2c1OCCN2Cc1cccnc1 | 5 | u
CC1(COc2ccccc2)COc2ccc(C(=O)NCc3cccs3)cc2N1 (stereo not given) | 13 | 32µM*
COc1cc(SC)ccc1C(=O)N[C@H]1CCN2C(=O)[C@@H](CC(=O)O)NC(=O)[C@@H]2C1 | -9 | i
COCCn1ccc2c(C3=CCOCC3)nc(-c3cccc(C(N)=O)c3)cc21 | 15 | 32µM*
O=C1CC2(CCN(CC3CCCCC3)CC2)Oc2ccccc21 | 10 | 32µM*
CCOc1ccc(-c2cc3c(=O)n(CCNC(=O)c4ccncc4)ccn3n2)cc1 | -2 | u
Cn1cnc2cc(-c3cccc(C(F)(F)F)c3)cc(C(=O)NCc3cccnc3)c21 | -7 | u
O=C(CSc1ccccc1)N1CCCC2(C1)Nc1cccnc1NC2=NC1CCCC1 (stereo not given) | 7 | 28µM*
Cc1ccc(-c2ccc3nnc(CNC(=O)c4cccc5[nH]ccc45)n3n2)cc1 | -11 | i
O=C(c1nc(-c2ccsc2)c2ccccn12)N1CCN(c2ncccn2)CC1 | -4 | 25µM*
COc1cccc(OC)c1C(=O)OCC(=O)c1ccc(Cl)cc1Cl | x | i
O=c1cc(-c2ccccn2)oc2c(-c3ccc(CO)cc3)nccc12 | 8 | 28µM*
N#Cc1cn(CC(=O)Nc2ccc(Cl)c(Cl)c2)c2ccccc12 | x | i
CN1CCCC2(C1)CN(C)c1ccc(C(=O)NCCc3ccccc3)cc12 (stereo not given) | 9 | 32µM*
CCOc1ccc2c(c1)c(C(C)=O)c(C)n2-c1cccc(Cl)c1 | x | i
O=C(Cc1c[nH]c2ncc(-c3cccc(F)c3)cc12)NCc1cccnc1 | -3 | u
CC(C)(C)CC(=O)N1CCN2C(=O)c3cc(-c4ccc(Cl)cc4)ccc3NC(=O)[C@H]2C1 | -1 | u
O=C1CC2CCCC(C1)N2C(=O)c1cccc2[nH]ccc12 | 15 | 35µM*
CSCCCNC(=S)NC1CCSc2ccccc21 (stereo not given) | x | i
SMILES | IP6K1 inhibitor | KDM5B inh
O=C(NCc1ccncc1)c1cc(C2CC2)nc2c1c(C1CCCN1)nn2-c1ccccc1 (stereo not given) | -7 | u
Cn1cccc1/C=C(\C#N)c1ccc(Br)cc1 | x | i
O=C(NCCc1cccc(F)c1)C1CC(=O)N(c2n[nH]c3ccccc23)C1 (stereo not given) | 4 | 22µM*
O=C(NCCN1CCCCC1)c1nnn2cc(-c3ccccc3)[nH]c(=O)c12 | -14 | i
Cc1nc(CN2CC3(CCN(C)C3)c3cc(C(=O)NCCc4ccccc4)ccc32)cs1 (stereo not given) | 0 | 28µM*
C[C@@]12C(=O)N(CC3CC3)c3ccccc3[C@@H]1[C@@H](C(N)=O)CN2C(=O)c1cc2ccccc2s1 | 19 | x
Cc1cccc(-c2noc(CCCC(=O)NCc3ccco3)n2)c1 | 26 | i
COc1cccc(-c2c(C(=O)NCc3ccccc3Cl)nc3sccn23)c1 | 13 | x
Cc1noc(C)c1[S+](=O)([O-])N1CCCN(c2ccc3nnc(C4CC4)n3n2)CC1 | 13 | x
CC1(C(=O)NCC2CC2)CCCc2cnc(Nc3ccccc3)nc21 (stereo not given) | -8 | i
CN(C)C(=O)c1cc(-c2ccc(S(C)(=O)=O)cc2)c2cnn(C)c2n1 | -2 | 79µM*
Cc1cccc(NC(=O)Nc2ccc(C)n(CC(=O)Nc3ccc(C)c(C)c3)c2=O)c1 | 4 | i
COc1cccc(-c2cn3c(n2)N(C(=O)c2ccoc2)CCC3)c1 | 7 | u
COc1cncc(Nc2cnc3ccc(-c4cccc(CO)c4)nn23)c1 | 5 | i
O=C(NCc1nc(-c2ccccc2)no1)Nc1cccc2ccccc12 | x | i
Cc1cc(OC(=O)c2ccccc2Cl)cc(OC(=O)c2ccccc2Cl)c1 | x | i
COc1nc2nc(CCc3ccccc3)n(C)c2cc1-c1ccnc(C)c1 | 5 | 40µM*
O[C@H]1CCC2CC1[C@@H](O)CN2CC(c1ccccc1)c1ccccc1 (stereo not given in full) | 6 | x
O=[S+]([O-])(c1ccc(Cl)cc1)c1nnn2c1nc(NCc1ccncc1)c1ccccc12 | -2 | 89µM*
COc1ccc(-c2cc(C(=O)NC3CC3)c3c(C)nn(-c4ccccc4)c3n2)cc1 | -7 | 79µM*
O=C(c1ccc(Cl)cc1)N1CC2(CCN(Cc3ccncc3)C2)OCc2ccccc21 (stereo not given) | -9 | 40µM*
O=C(O)c1cncc(C(=O)O)c1 | x | i
CN(C)Cc1cn2c(=O)n(C)cc(-c3cccc(OC(F)(F)F)c3)c2n1 | -5 | i
NC1CCCCN(C(=O)CCc2nc3ccccc3[nH]c2=O)C1 (stereo not given) | -6 | u
COc1ccc(-c2ccc(C(=O)Nc3cccc(Cl)c3)cc2)nn1 | 12 | x
SMILES | IP6K1 inhibitor | KDM5B inh
CN(C)CCNC(=O)c1cccnc1N1CC2CC(C1)[C@H]1CCCC(=O)N1C2 (stereo not given in full) | 6 | u
O=C(CCC(=O)N1CCCCCC1)Nc1ccc2nc(NC(=O)c3ccccc3)sc2c1 | x | i
Cc1cc(C)c2nc(-c3cccc(N)c3)cc(C(=O)O)c2c1 | x | i
COCCNC(=O)c1ccc2c(c1)N(C)C(CC(=O)NCCO)CO2 (stereo not given) | 2 | 28µM*
O=C(Cc1c[nH]c2ccccc12)N1CCCC2(C1)Nc1cccnc1NC2=NC1CCCC1 (stereo not given) | 1 | u
CCc1ccc(NC(=O)N2CCc3[nH]c4ccc(F)cc4c3C2)cc1 | -4 | u
COC(=O)C1=C(C)N=C2SC=C(CC(=O)NCCc3ccccc3)N2C1c1cccc(OC)c1 (stereo not given) | 12 | u
CC(C)(C)C(=O)/C=c1/[nH]c(=O)/c(=C/c2c(F)cccc2F)s1 | x | i
COc1ccccc1-c1ccc(CN2CCCCC2C(=O)N2CCC(c3ccccc3)CC2)cc1 (stereo not given) | 12 | x
O=C(CC1CCCC1)N1CCC2(CC1)CC(N(Cc1ccccc1)C1CC1)CCO2 (stereo not given) | -21 | i
Cc1cn2nc(C(=O)N3CCC(NC(=O)c4ccccc4F)CC3)cc2c(=O)[nH]1 | 0 | u
COc1cccc(-c2ccc(CN3CCCC(NC(=O)C(C)(C)C)C3)cc2)c1 (stereo not given) | 2 | x
CS(=O)(=O)c1ccc(CN2CCN3C(=O)N(Cc4ccccn4)C[C@H]3C2)cc1 | -9 | 28µM*
Cn1cc(CN(C(=O)c2ccc3nc(-c4ccccc4)cn3c2)C2CC2)cn1 | -11 | u
COc1ccc(CCNC(=O)c2ccc3nc(C)cn3c2)cc1 | 20 | 28µM*
COc1ccc(NC(=O)c2cc(C(C)(C)C)nc3c2cnn3C)cc1 | 2 | x
COc1ccc(CN2CCOC[C@H]2c2ncc(-c3ccc(S(C)(=O)=O)cc3)[nH]2)cc1 | -1 | 35µM*

Assay outcomes deposited in PubChem BioAssay by National Center for Advancing Translational Sciences (NCATS).
